In the library only some 0.28% were active in any assay of this set; here they are far more common.
mcGAS inh: cyclic GMP-AMP synthase inhibitors, mouse, primary biochemical chemiluminescence | recombinant cGAS, Kinase-Glo ATP depletion luminescence | inhibition, % at 12.5 µM | 0.15% of 160,000 active | AID 1259399, 2018;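 further: 0% = negative control wells and 100% = reference inhibitor with no enzyme activity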
Target sequence (Q8C6L5 whole entry, looked up): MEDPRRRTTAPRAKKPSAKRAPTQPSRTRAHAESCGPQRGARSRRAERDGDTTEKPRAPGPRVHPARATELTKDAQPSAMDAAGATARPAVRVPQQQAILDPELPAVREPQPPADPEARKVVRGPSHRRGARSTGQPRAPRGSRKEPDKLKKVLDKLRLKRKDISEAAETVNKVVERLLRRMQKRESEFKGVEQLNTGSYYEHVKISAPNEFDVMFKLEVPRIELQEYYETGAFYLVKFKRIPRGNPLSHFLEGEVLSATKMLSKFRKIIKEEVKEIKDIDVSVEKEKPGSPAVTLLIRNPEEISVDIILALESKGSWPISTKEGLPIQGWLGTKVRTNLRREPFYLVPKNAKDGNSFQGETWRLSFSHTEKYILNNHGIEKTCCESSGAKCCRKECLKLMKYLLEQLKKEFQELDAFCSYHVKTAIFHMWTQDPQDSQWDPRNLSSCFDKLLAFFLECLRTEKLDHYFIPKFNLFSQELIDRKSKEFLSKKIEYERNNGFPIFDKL
NPYLR7 agonist: agonists of mosquito NPYLR7 receptor, primary screen, cell-based, Aedes aegypti, calcium fluorescence, mosquito biting behavior | Aedes aegypti neuropeptide Y-like receptor 7 (NPYLR7) | HEK293T NPYLR7/Galpha15, GCaMP6s calcium fluorescence | activation, % at 10 µM | 0.15% of 270,000 active; in the data active means activation above about 40%;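 further: 0% = vehicle and 100% = reference agonist at the receptor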
hcGAS inh: Primary biochemical luminescence assay for human cyclic GMP-AMP synthase inhibitors. Q8N884. recombinant h-cGAS, ATP depletion, Kinase-Glo luminescence. 0.081% of 290,000 active. inhibition, % at 12.5 µM;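 further: 0% = vehicle reaction and 100% = reaction without DNA for no activity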
Numbers without * were called inactive; / = not tested or not shown; ! = not confirmed by another sample. Unless noted, no stated cut-off is given here; in the data, active means inhibition above about 40%; inactive means the rest.

SMILES | mcGAS inh | NPYLR7 agonist | hcGAS inh
N#C/C(=C\c1ccc(O)c(O)c1)C(=O)Nc1ccccc1 | 3 | 147* | 17
COc1ccc(S(=O)(=O)NCC2CCCN(C(=O)CSc3ccccc3)C2)cc1 (stereo unspecified) | 1 | 50*! | -7
Cc1cc(C)c(C)c(OCCCNC(=O)N2CCN(S(=O)(=O)c3ccccc3[N+](=O)[O-])CC2)c1 | -5 | 17 | -7
COc1ccc(Nc2nnc(-c3cc4c(ccc5ccccc54)oc3=O)s2)c(OC)c1 | -4 | 1 | -6
O=C(NS(=O)(=O)c1ccc(Cl)s1)c1sc2cc(Cl)ccc2c1Cl | 7 | 1 | 5
CCc1ncc(C(=O)N(Cc2cccnc2)Cc2cccnc2)cn1 | / | 1 | 3
CCN1CCc2c(sc(NC(=O)c3ccc(OC)cc3)c2-c2nc3ccccc3s2)C1 | -3 | 10 | 0
COc1ccc2c(NCc3ccc(C)cc3)c(C#N)cnc2c1 | -6 | -2 | -5
Cc1ccc(C(=O)Nc2ccc(S(=O)(=O)O)c3cc(S(=O)(=O)O)cc(S(=O)(=O)O)c23)cc1NC(=O)c1cccc(NC(=O)Nc2cccc(C(=O)Nc3cc(C(=O)Nc4ccc(S(=O)(=O)O)c5cc(S(=O)(=O)O)cc(S(=O)(=O)O)c45)ccc3C)c2)c1 | 80* | -1 | 80*
COc1cc(C=C(C#N)S(=O)(=O)c2cc(Cl)ccc2Cl)cc(Br)c1O | / | 66* | -5
CNc1ccc(-c2ccc(OC)nc2)cn1 | / | 2 | -17
Oc1ccccc1C(Nc1ccccn1)c1ccc2cccnc2c1O (stereo unspecified) | / | 2 | 6
O=C(O)c1ccc([C@@H]2Nc3ccc(I)cc3[C@@H]3C=CC[C@@H]32)cc1 | 71* | 10 | 28
C=CCNC(=O)Nc1ccc2c(c1)C(N1CCOCC1)=Nc1cc(Cl)ccc1O2 | -7 | / | -9
COc1cccc2c1C(=O)c1c(O)c3c(c(O)c1C2=O)C[C@@](O)(C(=O)CO)C[C@@H]3O[C@H]1C[C@H](N)[C@@H](O)[C@H](C)O1 | / | -3 | 48*
CC(C)Oc1ccc(S(=O)(=O)N2CCCCC2)cc1NC(=O)CCl | / | -11 | -9
Cc1cc(O)c(CN2CCCC2)c2c1C(=O)/C(=C/c1cc3ccccc3o1)O2 | -2 | 57* | -3
C[n+]1ccc(C=CC(=O)c2ccc3c4c(cccc24)CC3)cc1 | 20 | 1 | 17
C=CCSc1nc2c(c(=O)[nH]1)C(c1ccc(F)cc1)C(C(=O)OCC)=C(C)N2 (stereo unspecified) | / | -4 | -8
COc1ccccc1CN(Cc1ccccc1)Cc1nc(C(=O)N2CCCC2)co1 | -7 | 9 | -5
CC(NCCC(c1ccccc1)c1ccccc1)c1ccccc1 (stereo unspecified) | -5 | 59*! | -4
CCOC(=O)C1=C(O)/C(=C\c2cc(OC)cc(OC)c2)SC1=Nc1ccccc1F | 2 | -6 | 4
Oc1cccc2ccc(Nc3ccccn3)nc12 | 6 | -14 | 57*
COCCCN1COc2ccc3c(c2C1)O/C(=C\c1cc(OC)c(OC)c(OC)c1)C3=O | -10 | 61* | -8
CN(C)CCn1c2c(c(SCC(=O)Nc3ccc([N+](=O)[O-])cc3)nc1=O)CCC2 | -9 | -2 | 2
SMILES | mcGAS inh | NPYLR7 agonist | hcGAS inh
CCc1cc(=O)[nH]c(-n2nc(C)cc2NC(=O)Cc2ccc(OC)cc2)n1 | 0 | -10 | -2
COC(=O)c1ccc(CSc2nc3c(c(=O)n2-c2ccc(OC)cc2)SCC3)o1 | -2 | 0 | 5
CCC1(O)CC(OC2CC(N(C)C)C(OC3CC(O)C(OC4CCC(=O)C(C)O4)C(C)O3)C(C)O2)c2c(cc3c(c2O)C(=O)c2c(O)cccc2C3=O)C1C(=O)OC (stereo unspecified) | / | -10 | 79*
Cc1ccc(-n2c(=O)c3ccccc3n(Cc3ccc(C(=O)NC(C)c4ccccc4)cc3)c2=O)cc1C (stereo unspecified) | -5 | 30 | -2
COc1cc(OC)cc(C(=O)N2CCN(c3nccc(-c4cccc(C(F)(F)F)c4)n3)CC2)c1 | 2 | 3 | 1
CCOc1ccc(NC(=O)CC(C)O)cc1 (stereo unspecified) | / | -4 | -3
O=[N+]([O-])c1c[n+]([O-])n(-c2cccc(Cl)c2)n1 | -1 | 74* | 3
CS(=O)(=O)/C(C#N)=C/c1cnc2ccc(Br)cn12 | -7 | 1 | 88*
Nc1cc(-c2cccc(Cl)c2)nn1-c1ccc(C(=O)Nc2cccc3c2CCCC3)cc1 | -4 | 1 | -6
O=C1/C(=C/c2cc3ccccc3o2)Oc2c1ccc(O)c2CN1CCN(CCO)CC1 | 5 | 108* | 5
O=[N+]([O-])c1ccc(-n2nc3ccc4nonc4c3n2)cc1 | -6 | 81* | -4
CCCCCCc1ccc(C(=O)Nc2ccc(N3CCCCC3)c(C(=O)NCCc3ccccc3)c2)cc1 | 0 | / | -3
N#Cc1c(NC(=O)CN2C(=O)c3ccccc3C2=O)sc2c1CCCC2 | -8 | -1 | -8
NS(=O)(=O)c1ccc2[nH]c(=O)c3n[nH]c(=O)n3c2c1 | / | 11 | 4
CCCCC(=O)Oc1ccccc1C(=O)O | -5 | / | -6
CN(Cc1ccccc1)c1nc(CCN)nc2ccccc12 | -8 | -2 | 47*
